# Test results reported in the supplement of paper PMC12819154, “High-throughput peptide-centric local stability assay extends protein–ligand identification to membrane proteins, tissues and bacteria” (Nature Structural & Molecular Biology, 2025).
# Compound: Nc1ncnc2c1ncn2[C@@H]1O[C@H](COP(=O)(O)OP(=O)(O)OP(=O)(O)O)[C@@H](O)[C@H]1O [adenosine 5'-triphosphate]
# Test: log2 fold change of tryptic peptide abundance, ligand vs vehicle (limited proteolysis) (log2 ratio); higher = more trypsin-susceptible (destabilized)
# Conditions: ligand concentration: 5 mM; sample: E. coli desalted lysate; replicate design: treated before aliquoting
# Experimental: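 HT-PELSA: desalted E. coli K-12 BW25113 lysate (with 12 mM MgCl2) incubated with 5 mM ATP (pH 7) or water for 30 min at 25 C, then a 4 min trypsin pulse at 22 C. Peptides were quantified by DIA-MS (4 replicates). Value is the peptide log2 fold change (treated/control); negative = stabilized. Scale: negative = ligand-stabilized region.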
# 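Also: lysate desalted by size exclusion to strip endogenous ATP, peptide intensities built from DIA-NN precursor signals, and peptides missing any value discarded before comparison.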
# UniProt P37440, sequence (P37440 whole entry): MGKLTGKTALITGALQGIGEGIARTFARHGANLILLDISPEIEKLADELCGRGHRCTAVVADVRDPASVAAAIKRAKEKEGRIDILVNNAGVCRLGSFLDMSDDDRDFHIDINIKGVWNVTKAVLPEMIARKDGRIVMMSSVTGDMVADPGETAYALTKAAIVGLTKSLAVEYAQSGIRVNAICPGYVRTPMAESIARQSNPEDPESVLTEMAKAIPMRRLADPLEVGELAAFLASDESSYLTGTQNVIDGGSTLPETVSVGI
# UniProt P33919, sequence (P33919 whole entry): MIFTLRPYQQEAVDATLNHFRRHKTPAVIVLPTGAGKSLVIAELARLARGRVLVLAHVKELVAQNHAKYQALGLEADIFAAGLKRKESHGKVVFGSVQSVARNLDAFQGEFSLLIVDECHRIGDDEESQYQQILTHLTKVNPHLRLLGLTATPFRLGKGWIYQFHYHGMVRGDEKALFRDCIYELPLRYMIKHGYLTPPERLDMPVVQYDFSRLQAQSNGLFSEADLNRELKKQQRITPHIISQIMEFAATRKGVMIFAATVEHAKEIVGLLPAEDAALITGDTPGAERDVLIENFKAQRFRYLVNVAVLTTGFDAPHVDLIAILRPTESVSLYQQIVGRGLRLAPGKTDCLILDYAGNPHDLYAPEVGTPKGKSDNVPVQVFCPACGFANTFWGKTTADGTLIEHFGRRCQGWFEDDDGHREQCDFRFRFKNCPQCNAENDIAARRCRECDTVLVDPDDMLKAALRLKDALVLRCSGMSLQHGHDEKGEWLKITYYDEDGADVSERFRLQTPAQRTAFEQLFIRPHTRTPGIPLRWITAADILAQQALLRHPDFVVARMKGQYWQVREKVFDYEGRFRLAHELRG
# UniProt P75838, sequence (P75838 whole entry): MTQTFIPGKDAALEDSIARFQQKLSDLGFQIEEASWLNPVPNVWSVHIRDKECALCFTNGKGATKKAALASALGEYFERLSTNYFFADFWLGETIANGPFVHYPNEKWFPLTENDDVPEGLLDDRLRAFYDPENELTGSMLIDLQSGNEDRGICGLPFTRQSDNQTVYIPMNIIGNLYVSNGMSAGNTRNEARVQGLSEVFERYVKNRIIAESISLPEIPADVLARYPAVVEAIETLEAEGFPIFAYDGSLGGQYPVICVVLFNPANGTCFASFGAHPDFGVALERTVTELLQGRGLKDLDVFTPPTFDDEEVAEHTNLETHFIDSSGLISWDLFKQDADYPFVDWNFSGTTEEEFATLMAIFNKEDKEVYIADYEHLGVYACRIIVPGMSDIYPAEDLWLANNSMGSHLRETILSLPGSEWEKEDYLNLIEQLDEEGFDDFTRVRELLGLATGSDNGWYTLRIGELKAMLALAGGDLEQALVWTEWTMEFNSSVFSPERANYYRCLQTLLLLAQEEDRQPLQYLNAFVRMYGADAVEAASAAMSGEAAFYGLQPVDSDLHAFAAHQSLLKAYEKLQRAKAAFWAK
# UniProt P00903, sequence (P00903 whole entry): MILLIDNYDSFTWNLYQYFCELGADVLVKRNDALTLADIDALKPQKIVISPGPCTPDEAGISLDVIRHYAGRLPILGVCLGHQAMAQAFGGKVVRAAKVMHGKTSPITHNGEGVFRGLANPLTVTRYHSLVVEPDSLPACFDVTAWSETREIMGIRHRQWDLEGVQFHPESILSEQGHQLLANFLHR
# UniProt P23874, sequence (P23874 whole entry): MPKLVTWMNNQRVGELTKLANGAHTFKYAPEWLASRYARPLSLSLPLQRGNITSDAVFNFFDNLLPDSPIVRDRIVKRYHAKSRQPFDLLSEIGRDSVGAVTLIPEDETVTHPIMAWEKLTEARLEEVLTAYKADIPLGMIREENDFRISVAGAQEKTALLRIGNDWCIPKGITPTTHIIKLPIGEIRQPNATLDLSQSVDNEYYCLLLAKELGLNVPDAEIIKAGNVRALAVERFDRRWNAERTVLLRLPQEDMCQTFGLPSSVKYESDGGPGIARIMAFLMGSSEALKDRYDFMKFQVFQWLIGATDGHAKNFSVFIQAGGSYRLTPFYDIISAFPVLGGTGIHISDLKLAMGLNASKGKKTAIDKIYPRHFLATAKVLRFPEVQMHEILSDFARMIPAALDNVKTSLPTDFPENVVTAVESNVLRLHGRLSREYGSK
# UniProt P28903, sequence (P28903 whole entry): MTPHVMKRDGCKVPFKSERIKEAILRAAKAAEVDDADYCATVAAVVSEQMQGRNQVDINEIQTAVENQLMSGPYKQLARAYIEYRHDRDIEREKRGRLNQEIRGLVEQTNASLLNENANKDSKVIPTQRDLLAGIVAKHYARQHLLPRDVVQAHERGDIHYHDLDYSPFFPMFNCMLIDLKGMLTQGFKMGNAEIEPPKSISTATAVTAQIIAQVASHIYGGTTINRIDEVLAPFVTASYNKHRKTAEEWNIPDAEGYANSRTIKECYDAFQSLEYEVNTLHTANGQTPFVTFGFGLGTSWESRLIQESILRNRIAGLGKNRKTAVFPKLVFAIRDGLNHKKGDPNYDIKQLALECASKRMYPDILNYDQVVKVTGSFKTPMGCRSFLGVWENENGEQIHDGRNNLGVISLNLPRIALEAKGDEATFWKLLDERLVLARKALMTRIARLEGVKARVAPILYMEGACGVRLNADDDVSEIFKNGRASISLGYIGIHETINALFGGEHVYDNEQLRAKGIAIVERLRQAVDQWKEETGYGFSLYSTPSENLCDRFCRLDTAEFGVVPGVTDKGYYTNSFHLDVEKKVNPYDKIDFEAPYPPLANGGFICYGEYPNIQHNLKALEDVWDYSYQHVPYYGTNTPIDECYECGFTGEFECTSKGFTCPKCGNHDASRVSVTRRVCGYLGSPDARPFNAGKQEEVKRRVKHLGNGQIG
# UniProt P25437, sequence (P25437 whole entry): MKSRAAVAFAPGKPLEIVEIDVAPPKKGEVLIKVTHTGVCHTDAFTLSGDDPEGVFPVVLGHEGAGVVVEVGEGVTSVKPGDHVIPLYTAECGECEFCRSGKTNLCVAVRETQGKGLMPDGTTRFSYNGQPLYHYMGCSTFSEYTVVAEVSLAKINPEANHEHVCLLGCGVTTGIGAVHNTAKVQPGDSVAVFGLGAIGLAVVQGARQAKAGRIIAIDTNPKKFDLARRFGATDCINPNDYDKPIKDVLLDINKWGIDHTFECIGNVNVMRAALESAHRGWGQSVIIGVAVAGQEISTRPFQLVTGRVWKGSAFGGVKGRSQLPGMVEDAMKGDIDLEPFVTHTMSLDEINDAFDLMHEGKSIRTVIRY
# UniProt P27833, sequence (P27833 whole entry): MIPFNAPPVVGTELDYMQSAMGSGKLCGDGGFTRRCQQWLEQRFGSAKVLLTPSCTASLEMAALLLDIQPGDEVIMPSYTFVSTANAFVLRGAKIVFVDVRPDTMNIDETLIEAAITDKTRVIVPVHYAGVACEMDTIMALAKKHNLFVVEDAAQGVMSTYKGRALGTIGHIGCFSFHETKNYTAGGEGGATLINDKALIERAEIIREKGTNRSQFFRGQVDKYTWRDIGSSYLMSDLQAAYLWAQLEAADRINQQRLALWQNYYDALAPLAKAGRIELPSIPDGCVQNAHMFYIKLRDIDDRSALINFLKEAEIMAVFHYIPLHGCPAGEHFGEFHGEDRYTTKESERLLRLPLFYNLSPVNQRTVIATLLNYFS
# UniProt P77202, sequence (P77202 whole entry): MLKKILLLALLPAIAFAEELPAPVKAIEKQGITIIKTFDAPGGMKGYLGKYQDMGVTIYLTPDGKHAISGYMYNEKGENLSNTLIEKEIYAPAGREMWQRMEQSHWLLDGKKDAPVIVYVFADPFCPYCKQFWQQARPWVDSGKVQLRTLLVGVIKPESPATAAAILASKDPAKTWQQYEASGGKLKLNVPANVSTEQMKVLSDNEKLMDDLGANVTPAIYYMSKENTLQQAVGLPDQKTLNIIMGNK
# UniProt P76116, sequence (P76116 whole entry): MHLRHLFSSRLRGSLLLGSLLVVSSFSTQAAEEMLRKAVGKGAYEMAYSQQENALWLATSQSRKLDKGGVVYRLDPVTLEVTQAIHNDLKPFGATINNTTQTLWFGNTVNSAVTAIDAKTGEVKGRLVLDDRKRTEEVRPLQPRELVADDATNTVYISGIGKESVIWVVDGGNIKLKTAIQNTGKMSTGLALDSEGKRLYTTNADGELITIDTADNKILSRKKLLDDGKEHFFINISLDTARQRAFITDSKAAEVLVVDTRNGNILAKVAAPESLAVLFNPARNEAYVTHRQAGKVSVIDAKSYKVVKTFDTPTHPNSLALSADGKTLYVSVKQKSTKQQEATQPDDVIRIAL
# UniProt P77258, sequence (P77258 whole entry): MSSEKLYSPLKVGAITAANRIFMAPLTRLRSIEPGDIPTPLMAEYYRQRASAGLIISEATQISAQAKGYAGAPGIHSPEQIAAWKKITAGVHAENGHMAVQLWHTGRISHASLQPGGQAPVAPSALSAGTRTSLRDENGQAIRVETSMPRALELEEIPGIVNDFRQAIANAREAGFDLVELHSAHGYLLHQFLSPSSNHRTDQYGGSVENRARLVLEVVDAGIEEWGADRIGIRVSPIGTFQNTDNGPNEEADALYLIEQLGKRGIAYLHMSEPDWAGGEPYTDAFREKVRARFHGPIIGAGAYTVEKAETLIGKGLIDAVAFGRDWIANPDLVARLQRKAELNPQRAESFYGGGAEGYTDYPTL
# UniProt P37759, sequence (P37759 whole entry): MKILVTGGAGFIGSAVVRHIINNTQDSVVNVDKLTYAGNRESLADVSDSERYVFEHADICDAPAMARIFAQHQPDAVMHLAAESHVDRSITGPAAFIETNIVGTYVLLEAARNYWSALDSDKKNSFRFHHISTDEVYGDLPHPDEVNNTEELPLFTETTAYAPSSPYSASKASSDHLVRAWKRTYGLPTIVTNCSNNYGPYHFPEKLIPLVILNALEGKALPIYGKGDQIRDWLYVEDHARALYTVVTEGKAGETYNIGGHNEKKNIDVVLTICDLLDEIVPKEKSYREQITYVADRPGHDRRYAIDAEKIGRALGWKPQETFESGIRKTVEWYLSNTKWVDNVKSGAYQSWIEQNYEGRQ
row,Target,log2 fold change
1,"UniProt P77202 (peptide sequence: TLNIIMGNK, peptide start residue: 240)",0.511
2,"UniProt P37440 (peptide sequence: LADELCGR, peptide start residue: 45)",-0.817
3,"UniProt P76116 (peptide sequence: NEAYVTHR, peptide start residue: 284)",-0.872
4,"UniProt P75838 (peptide sequence: GICGLPFTR, peptide start residue: 152)",-2.31
5,"UniProt P77258 (peptide sequence: DENGQAIR, peptide start residue: 136)",-0.737
6,"UniProt P27833 (peptide sequence: LCGDGGFTR, peptide start residue: 26)",-0.494
7,"UniProt P23874 (peptide sequence: ISVAGAQEK, peptide start residue: 149)",-4.86
8,"UniProt P00903 (peptide sequence: GLANPLTVTR, peptide start residue: 117)",-0.376
9,"UniProt P28903 (peptide sequence: DGCKVPFK, peptide start residue: 9)",-0.869
10,"UniProt P37759 (peptide sequence: EQITYVADRPGHDRR, peptide start residue: 289)",-0.709
11,"UniProt P33919 (peptide sequence: LLGLTATPFR, peptide start residue: 146)",-1.8
12,"UniProt P25437 (peptide sequence: SQLPGMVEDAMK, peptide start residue: 321)",-0.846
